Data: PubChem BioAssay
Activity calls are given as the source filed them. Unless noted, no rule for the calls is given here.

Tests used:
[1] = HepG2 liver cancer cell viability effects, profiling panel, resazurin fluorescence, 24 h, PK04 Diversity Set (AID 1172); settings: higher = more signal
[2] = basal S. cerevisiae growth modulation, no modifier, primary screen, OD600, strain BY4716, 24 h, basal condition (AID 1173); settings: OD600, 24 h, higher = more signal, called active from +8 up or from −8 down
[3] = MM1S myeloma cell viability, profiling panel, resazurin fluorescence, basal, 24 h, PK04 Diversity Set (AID 1174); settings: higher = more signal, called active from +8 up or from −8 down;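 also: MM1S multiple myeloma cell line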
[4] = biological target: Dihydroorotate dehydrogenase (quinone), mitochondrial (Plasmodium falciparum (isolate 3D7)) (UniProt Q08210); test: PfDHODH enzyme inhibitors, primary screen, biochemical, C-terminal His tag, absorbance 600 nm (AID 1175); settings: DCIP absorbance 600 nm, higher = more signal, called active from +8 up or from −8 down;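 also: recombinant parasite enzyme with a five histidine tag at its C terminus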
[5] = P. aeruginosa biofilm formation inhibitors, primary screen, strain PAO1, LB-PBS medium, absorbance 600 nm (AID 1176); settings: P. aeruginosa PAO1 growth/biofilm, A600, 12 h; higher = more signal
[6] = S. cerevisiae RM11-1a growth modifiers, primary screen, strain RM11-1a, OD600, basal, 24 h (AID 1177); settings: OD600, 24 h, higher = more signal, called active from +8 up or from −8 down;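 also: cultures grown under basal conditions with no added stressor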
[7] = E. coli acrAB mutant growth effects, primary screen, E. coli filamentation inducers, strain DRC39, OD650, 24 h (AID 1178); settings: higher = more signal, called active from +8 up or from −8 down;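 also: growth measured as culture turbidity by optical density at 650 nm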
[8] = E. coli acrAB mutant growth effects, primary screen, E. coli filamentation inducers, strain DRC39, OD650, 48 h (AID 1179);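 also: screen aims at cell division blockers that make cells filament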; settings: E. coli DRC39 delta-acrAB growth, higher = more signal, called active from +8 up or from −8 down
[9] = RPMI8226 myeloma cell viability, profiling panel, resazurin fluorescence, basal, 24 h, PK04 Diversity Set (AID 1180); settings: higher = more signal;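 also: RPMI8826 multiple myeloma cell line at 5000 cells per well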
[10] = biological target: E3 ubiquitin-protein ligase XIAP (Homo sapiens) (UniProt P98170); test: XIAP binders, primary screen, biophysical, small-molecule microarray, fluorescence 635 nm (AID 1181); settings: small-molecule microarray binding, higher = more signal;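 also: score merges 667 nm emission and signal to noise over triplicate slides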
[11] = test system: XIP peptide (Xip251-270) binding; test: small-molecule binders of XIP peptide, primary screen, biochemical, small-molecule microarray, fluorescence 635/667 nm, 0.1 µg/mL protein (AID 1182); settings: fluorescent protein binding, 635 nm, higher = more signal, called active from +8 up or from −8 down
[12] = test system: XIP peptide (Xip251-270); test: small-molecule binders of XIP peptide, primary screen, biochemical, small-molecule microarray, fluorescence 635/667 nm, 0.5 µg/mL protein (AID 1183); settings: small-molecule microarray binding, fluorescence 635 nm; higher = more signal
[13] = Plasmodium falciparum growth inhibition, primary screen, strain 3D7, DAPI fluorescence, 100 nL (AID 1184);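 also: parasites grown inside human red blood cells in medium with human serum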; settings: P. falciparum 3D7 growth, 3 d, higher = more signal
[14] = biological target: Homeobox protein Hox-A13 (Mus musculus) (UniProt Q62424); test: inhibitors of HoxA13-DNA binding, primary screen, biochemical, fluorescence polarization, labeled oligonucleotide (AID 1185); settings: 15 min, higher = more signal, called active from +8 up or from −8 down
[15] = inhibitors of hydroxyurea-induced Chk1 phosphorylation, primary screen, imaging, HeLa, phospho-Chk1 antibody, percent positive cells (AID 1186); settings: hydroxyurea-induced phospho-Chk1 immunofluorescence imaging, higher = more signal
[16] = inhibitors of hydroxyurea-induced Chk1 phosphorylation, primary screen, imaging, HeLa, phospho-Chk1 nuclear intensity (AID 1187); settings: hydroxyurea-induced phospho-Chk1 immunofluorescence imaging, higher = more signal

Sequence of Homeobox protein Hox-A13 (Mus musculus) (Q62424 whole entry, looked up): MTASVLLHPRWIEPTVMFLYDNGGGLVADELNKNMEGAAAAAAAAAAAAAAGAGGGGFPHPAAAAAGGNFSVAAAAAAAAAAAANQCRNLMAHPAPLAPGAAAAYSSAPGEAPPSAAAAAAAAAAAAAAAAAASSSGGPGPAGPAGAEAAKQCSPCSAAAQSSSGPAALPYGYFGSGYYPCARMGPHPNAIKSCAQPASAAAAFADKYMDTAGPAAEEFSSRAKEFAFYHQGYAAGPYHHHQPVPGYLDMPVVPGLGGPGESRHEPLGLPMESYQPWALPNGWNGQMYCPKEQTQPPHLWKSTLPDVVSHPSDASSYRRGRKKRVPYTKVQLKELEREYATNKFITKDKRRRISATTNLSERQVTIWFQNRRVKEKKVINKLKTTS
Sequence of E3 ubiquitin-protein ligase XIAP (Homo sapiens) (P98170 whole entry, looked up): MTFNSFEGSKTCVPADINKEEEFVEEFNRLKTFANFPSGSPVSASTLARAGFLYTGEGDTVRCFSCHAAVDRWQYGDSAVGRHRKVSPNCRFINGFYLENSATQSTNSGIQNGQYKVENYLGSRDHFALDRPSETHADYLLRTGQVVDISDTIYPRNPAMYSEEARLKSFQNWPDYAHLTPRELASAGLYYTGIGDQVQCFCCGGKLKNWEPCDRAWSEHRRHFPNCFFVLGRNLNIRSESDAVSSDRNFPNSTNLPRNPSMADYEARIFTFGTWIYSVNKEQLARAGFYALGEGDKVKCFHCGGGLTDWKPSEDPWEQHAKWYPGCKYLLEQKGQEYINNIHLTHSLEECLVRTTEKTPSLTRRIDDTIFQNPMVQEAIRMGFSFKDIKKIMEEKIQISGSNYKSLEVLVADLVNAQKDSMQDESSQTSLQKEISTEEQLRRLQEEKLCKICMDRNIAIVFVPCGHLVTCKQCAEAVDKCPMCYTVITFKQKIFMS
Sequence of Dihydroorotate dehydrogenase (quinone), mitochondrial (Plasmodium falciparum (isolate 3D7)) (Q08210 whole entry, looked up): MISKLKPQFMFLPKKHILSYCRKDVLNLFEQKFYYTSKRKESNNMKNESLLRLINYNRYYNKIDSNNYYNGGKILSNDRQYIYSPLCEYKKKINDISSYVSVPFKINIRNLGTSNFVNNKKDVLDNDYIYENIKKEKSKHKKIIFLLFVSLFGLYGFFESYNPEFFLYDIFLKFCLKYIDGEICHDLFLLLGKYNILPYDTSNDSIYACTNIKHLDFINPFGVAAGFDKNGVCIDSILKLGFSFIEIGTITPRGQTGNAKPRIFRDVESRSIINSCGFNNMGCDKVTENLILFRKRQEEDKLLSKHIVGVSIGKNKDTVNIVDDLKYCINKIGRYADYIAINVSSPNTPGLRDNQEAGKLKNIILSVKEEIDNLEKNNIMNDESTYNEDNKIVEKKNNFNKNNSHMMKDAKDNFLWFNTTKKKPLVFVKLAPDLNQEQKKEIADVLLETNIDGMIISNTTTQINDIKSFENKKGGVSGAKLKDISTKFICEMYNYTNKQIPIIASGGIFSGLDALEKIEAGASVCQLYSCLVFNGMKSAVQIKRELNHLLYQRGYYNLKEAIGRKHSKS

Compound | z-score [1] | z-score [2] | z-score [3] | composite z-score [4] | z-score [5] | z-score [6] | z-score [7] | z-score [8] | z-score [9] | composite z-score [10] | composite z-score [11] | composite z-score [12] | z-score [13] | z-score [14] | z-score [15] | z-score [16]
COc1ccc(CCNC(=O)[C@@]2(C)c3ccccc3C(=O)N(Cc3cc(C(F)(F)F)cc(C(F)(F)F)c3)[C@H]2c2ccc(CO)cc2)cc1 | 0.0945 | 0.256 (inactive) | 0.084 (inactive) | -0.533 (inactive) | 0.773 (inactive) | -0.147 (inactive) | 0.482 (inactive) | 0.282 (inactive) | 0.639 | 0.0512 | 0.517 (inactive) | 0.702 | -1.88 | -2.88 (inactive) | -0.0741 (inactive) | 0.364 (inactive)
O=C1c2ccccc2[C@](Cc2ccccc2I)(C(=O)O)[C@H](c2ccc(CO)cc2)N1Cc1ccccc1 | -0.52 | -1.72 (inactive) | -0.427 (inactive) | -5.63 (inactive) | -0.121 (inactive) | -2.09 (inactive) | 0.656 (inactive) | 1.39 (inactive) | -0.831 | 0.147 | 0.947 (inactive) | 0.754 | 0.387 | -4.44 (inactive) | -0.422 (inactive) | -0.204 (inactive)
CN(C)C(=O)[C@]1(Cc2ccccc2)N=C(c2ccc(OCCCO)cc2)O[C@@H]1c1ccccc1 | 0.0784 | -1.32 (inactive) | 0.324 (inactive) | 0.179 (inactive) | -0.304 (inactive) | 0.597 (inactive) | -0.809 (inactive) | -0.591 (inactive) | -0.247 | 0.125 | 0.895 (inactive) | 0.851 | -2.38 | -6.32 (inactive) | -0.752 (inactive) | -0.755 (inactive)
CC(C)CNC(=O)[C@@]1(C)c2ccccc2C(=O)N(Cc2cc(F)cc(C(F)(F)F)c2)[C@H]1c1ccc(CO)cc1 | -0.201 | -0.3 (inactive) | 0.919 (inactive) | -0.0555 (inactive) | 1.22 (inactive) | -0.167 (inactive) | 0.167 (inactive) | 0.137 (inactive) | 0.489 | -0.208 | 2.74 (inactive) | 0.467 | -0.586 | -3.51 (inactive) | -0.143 (inactive) | 0.0394 (inactive)
CN(C)CCCCNC(=O)[C@H]1C[C@H]2C(=O)N[C@@H](Cc3ccccc3)C(=O)N2[C@H]1c1cccc(OCCO)c1 | 1.36 | -0.456 (inactive) | 1.38 (inactive) | 0.65 (inactive) | -0.254 (inactive) | -0.372 (inactive) | 0.553 (inactive) | 0.862 (inactive) | 1.06 | 0.0512 | -0.0743 (inactive) | -0.0022 | -0.0613 | -3.06 (inactive) | -0.826 (inactive) | -0.851 (inactive)
CC#CCO[Si](C#CCCCCCC)(C(C)C)C(C)C | 0.296 | -9.54 (active) | 0.486 (inactive) | -0.487 (inactive) | 0.501 (inactive) | 0.0606 (inactive) | -0.0081 (inactive) | 0.448 (inactive) | 0.166 | -0.22 | -0.0884 (inactive) | 0.938 | -1.23 | -2 (inactive) | -0.156 (inactive) | 0.0743 (inactive)
COc1ccc(C(O)C2C=CC3C(=O)N(C)C(=O)C3N2Nc2ccc([N+](=O)[O-])cc2[N+](=O)[O-])cc1OCc1ccccc1 (configuration not stated) | -0.448 | 0.944 (inactive) | -1.27 (inactive) | 0.37 (inactive) | -0.0067 (inactive) | 0.371 (inactive) | -0.98 (inactive) | -0.383 (inactive) | -1.39 | 0.165 | -0.237 (inactive) | 0.753 | 0.664 | -2.98 (inactive) | 0.47 (inactive) | 0.219 (inactive)
COCCCNC(=O)[C@@]1(Sc2ccc(C)cc2)CC(=O)N(C2CCCCC2)[C@@H]1c1ccc(CO)cc1I | 0.5 | -0.172 (inactive) | -0.326 (inactive) | 0.335 (inactive) | 0.627 (inactive) | -1.09 (inactive) | 0.16 (inactive) | 0.228 (inactive) | -1.66 | -0.328 | -0.159 (inactive) | 0.736 | -1.39 | -5.66 (inactive) | 0.46 (inactive) | 0.268 (inactive)
O=C1OCCC=C[C@H]2OC34C=CCN(c5ccc(Cl)cc5)C(=O)[C@H]3N(CCO)C(=O)[C@@H]4C12 (some centres not stated) | 0.545 | 0.204 (inactive) | 0.221 (inactive) | -1.45 (inactive) | -0.317 (inactive) | 0.132 (inactive) | -0.947 (inactive) | -1.04 (inactive) | -0.202 | -0.31 | -0.379 (inactive) | 0.561 | -0.136 | -5.37 (inactive) | -0.399 (inactive) | -0.576 (inactive)
C=CC[C@@]1(C(=O)N(C)C)N=C(c2ccc(OCCCO)cc2)O[C@@H]1c1ccccc1 | 0.879 | -2.54 (inactive) | -0.235 (inactive) | 0.13 (inactive) | 0.95 (inactive) | -0.422 (inactive) | -0.936 (inactive) | -0.649 (inactive) | 0.267 | -0.33 | 0.98 (inactive) | 0.425 | -0.76 | -6.79 (inactive) | 0.343 (inactive) | 0.0811 (inactive)
CC(C)C(=C=CC[C@@H](O)c1cccc(OCCO)c1)CCO | 0.545 | -1.15 (inactive) | 0.265 (inactive) | -1.1 (inactive) | 0.2 (inactive) | 0.0632 (inactive) | 0.546 (inactive) | 0.423 (inactive) | 0.336 | -0.127 | 0.202 (inactive) | 0.42 | -0.115 | -1.53 (inactive) | -0.19 (inactive) | 0.247 (inactive)
CO[C@H]1O[C@H](CO)[C@@H](OC(=O)Nc2ccc3c(c2)OCO3)[C@@H]2OC(=O)[C@@H](Cc3ccccc3)C/C=C/C[C@H](Cc3ccccc3)C(=O)O[C@@H]12 | -1.37 | 0.904 (inactive) | -2.59 (inactive) | -0.675 (inactive) | 0.509 (inactive) | 2.14 (inactive) | 0.307 (inactive) | 0.312 (inactive) | -1.38 | 0.785 | 0.462 (inactive) | 0.692 | -0.967 | -8.19 (active) | -0.508 (inactive) | -0.215 (inactive)
